Compound activity: PubChem BioAssay, National Center for Advancing Translational Sciences (NCATS)
A selection: hits, their analogues and other compounds. The true share with any hit is near 2.9%.
SNCA expr inh: SNCA gene expression inhibition | HEK-293 SNCA-luciferase knock-in, luminescence, 24 h | Potency, µM (doses to about 57.2 µM), inactives show at the top dose activity change, negative = inhibition, actives largely listed as inhibitors | hit rate 0.17% among 140,000 | AID 1671194;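 further: potency means the concentration at half of the fitted maximal effect; plate controls were DMSO cells for no effect and cell-free wells for full effect; nearly all actives have a fitted effect of over 45% in size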
IP6K1 inh: blocks human inositol hexakisphosphate kinase 1; IP6K1 kinase, ADP-Glo luminescence, 2 h; hits give low values; AID 1645851; hit rate 0.81% among 140,000; activity change, % (series mostly up to about 58 µM); in the data active means activity change below about -25%; further: on the % scale 0 is the no-effect control and ±100 the full control effect
Target sequence (Q92551 whole entry, looked up): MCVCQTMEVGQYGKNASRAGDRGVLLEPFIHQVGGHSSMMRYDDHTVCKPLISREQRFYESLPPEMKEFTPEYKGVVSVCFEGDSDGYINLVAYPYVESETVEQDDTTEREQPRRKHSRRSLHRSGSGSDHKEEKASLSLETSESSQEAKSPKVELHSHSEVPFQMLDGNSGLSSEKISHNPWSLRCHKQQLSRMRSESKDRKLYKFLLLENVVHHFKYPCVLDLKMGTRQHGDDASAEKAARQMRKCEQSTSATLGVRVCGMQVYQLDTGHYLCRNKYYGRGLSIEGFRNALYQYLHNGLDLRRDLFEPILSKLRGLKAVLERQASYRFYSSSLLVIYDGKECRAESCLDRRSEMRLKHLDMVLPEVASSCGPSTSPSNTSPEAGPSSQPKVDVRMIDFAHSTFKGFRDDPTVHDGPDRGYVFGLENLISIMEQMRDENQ
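ADP-Glo luminescence measures ADP made by human IP6K1 during a 2 h RT reaction with ATP/IP6 (mix at 1.3 mM/130 uM); top library doses 57.5 and 19.1 uM final.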
HEK293 viab: reduces viability of HEK-293 SNCA reporter cells; HEK-293-SNCA-luc viability, GF-AFC fluorescence, 24 h; Potency, µM (doses to about 57.1 µM), for inactives: at the top dose activity change, negative = cytotoxicity, actives largely listed as cytotoxic; hit rate 0.12% among 150,000; AID 1671193;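 further: potency means the concentration at half of the fitted maximal effect; 0% = DMSO-treated cells and -100% = medium-only wells without cells; nearly all actives have a fitted effect of over 30% in size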
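HEK-293-SNCA-luc cells (1500/well) plated 24 h, then exposed 24 h to a dilution series; GF-AFC added 30 min at 37C, fluorescence 405/540 nm; normalised to medium-only and DMSO wells, Hill fit.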
KDM5B inhibitor: blocks human KDM5B histone demethylase activity. AID 1347165. hit rate 2.6% among 220,000. Potency, µM (highest dose often 57.7 µM), usual class: inhibitors. Q9UGL1. KDM5B demethylase, FDH-coupled NADH fluorescence (FDH is formaldehyde dehydrogenase); further: potency means the concentration at half of the fitted maximal effect; 0% is about no effect; nearly all actives have a fitted effect of over 70% in size
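qHTS format, multiple compound concentrations. Buffer 50 mM HEPES pH 7.5/0.01% Tween-20; 200 nM KDM5BΔAP final; 10 min compound preincubation; substrate-mix levels 12.5 µM peptide, 25 µM α-KG, 0.25 mM NAD⁺; 30 min RT; ΔRFU.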
IP6K1 inh cnf: human IP6K1 inhibition, confirmatory; recombinant IP6K1 kinase, ADP-Glo luminescence, 2 h; Potency, µM (doses to about 49 µM), for the others: at the highest dose activity change, negative = inhibition, actives largely listed as inhibitors; hit rate 13% among 1,200; shares compounds with IP6K1 inh; further: potency means the concentration at half of the fitted maximal effect; on the % scale 0 is the no-effect control and ±100 the full control effect; nearly all actives have a fitted effect of over 65% in size
An asterisk follows results filed as active; i = inactive; ? = inconclusive; . = no result given; [ ] = another dose, or the depositor's remark. Unless noted, the call rests on the fitted dose curve; in most records, active means well fitted curve in the direction sought with a large enough effect; inconclusive means small, poorly fitted or top-dose-only effect, or another doubt; inactive means no such curve, though single readings can be large; an effect the other way counts as inactive or inconclusive.

SMILES	SNCA expr inh	IP6K1 inh	HEK293 viab	KDM5B inhibitor	IP6K1 inh cnf
CN1CCN(C(=O)Nc2cccc(Cl)c2)c2cccnc21	1.6%	-32.4*	-1.1%	?	-9.4%
CCOC(=O)c1ccccc1NC(=O)c1c(-c2ccccc2)noc1C	?	-30.7*	5.2%	?	-13.8%
C#CCNC(=O)c1nn(C)c2nc(-c3ccccc3OC)ccc12	18.3%[87.6 µM]	2.0	-0.5%[87.6 µM]	.	.
O=C(c1ccc(-c2ncc3cnc(-c4cccc(F)c4)cn23)cc1)N1CC(O)C1	16.9%[87.6 µM]	-29.2*	2.5%[87.6 µM]	?	-13.7%
c1ccc(-c2cnc3n[nH]c(-c4ccccc4)c3n2)cc1	-20.3%[87.6 µM]	28.8	-23.3%[87.6 µM]	?	.
COc1ccccc1Cn1c(C2CC(=O)N(c3ccccc3OC)C2)nc2ccccc21 (centres undefined)	12.8%	-43.1*	?	?	12.1%
COCCn1c(CO)nnc1C1CC(NC(=O)C2(C)CCCC2)C1 (centres undefined)	5.5%	-28.1*	-1.2%	i	-12.3%
CC(=C/c1ccco1)/C=N/Nc1ccc([N+](=O)[O-])cc1[N+](=O)[O-]	.	.	.	i	.
Cn1nc(-c2ccc(C(F)(F)F)cc2)nc2c(=O)n(C)c(=O)nc1-2	.	-40.6*	?	.	?
OCc1ccc(CN2CCC[C@H]2c2nc(-c3ccc(N4CCOCC4)nc3)no2)o1	-2.4%[87.6 µM]	1.7	-0.7%[87.6 µM]	?	.
COc1cccc(-c2ccc(NC(=O)C3=C(C(=O)O)CCC3)c(F)c2)c1	105.4%	-27.4*	-9.7%	.	?
CSCC(=O)Nc1ccc2n(c1=O)C[C@H]1C[C@@H]2CN(C(=O)c2ccc(-c3ccccc3)cc2)C1	0.8%	-2.6	-2.6%	i	.
Cc1ccc(-c2nnc3ccc(Nc4cccc(N(C)C)c4)nn23)nc1	3.3%[87.6 µM]	-25.1*	-8.8%[87.6 µM]	?	-11.4%
COCCNC(=O)c1nc(-c2ccccc2)c2ccccn12	7.7%[87.6 µM]	30.6	4.2%[87.6 µM]	i	.
COc1ccc2[nH]c(CNc3cc(C4CC(N)C4)nc(C)n3)cc2c1 (centres undefined)	10.6%	-11.5	0.7%	20µM*	.
Cc1ccsc1C(=O)N1CCC2(CC1)CC(OCC1CC1)CCO2 (centres undefined)	-19.9%	-6.7	-0.8%[12.5 µM]	i	.
O=C(c1cc(F)ccc1F)N1CCN(C(=O)c2nnn3c2COC(c2ccc(Cl)cc2)C3)CC1 (centres undefined)	?	-1.4	?	i	.
Cc1nc(-c2ccc(OCC(C)C)c(C#N)c2)sc1C(=O)O	45.7%[25.6 µM]	-49.1*	5.7%[23.9 µM]	.	6.51µM*
Cc1ccc2nc(-c3ccco3)c(Nc3ccc4c(c3)OCCO4)n2c1	60.0%	-28.4*	-12.4%	i	15.9%
COCCNC(=O)c1cc(C2CC2)nc2c1c(C1CCNCC1)nn2C	-6.3%	-9.7	3.7%	?	.
COc1ccc(CN2Cc3[nH]cnc3C[C@H]2C(=O)N(C)Cc2ccccc2)c2ccccc12	-21.6%	-7.1	?	i	.
Cc1cccc(-c2nc3c4ccccc4nc(NCc4ccccc4Cl)n3n2)c1	90.3%	-27.2*	4.0%	i	-25.6%
CCN(CC)c1cc(CCC(=O)NCc2ccc(Cl)cc2)ccn1	-14.8%	18.8	-13.7%	22.4µM*	.
CCc1ccccc1S(=O)(=O)N1CCCN(C)c2ccccc21	?	-10.3	-11.9%	?	.
COc1ccc(-c2nc(SCC(=O)Nc3cccc(C(C)=O)c3)n[nH]2)cc1	-1.1%	-33.4*	-23.5%	i	?
SMILES	SNCA expr inh	IP6K1 inh	HEK293 viab	KDM5B inhibitor	IP6K1 inh cnf
O=C(c1cc(O)c(O)c(O)c1)c1ccc(O)c(O)c1O	-42.8%[25.6 µM]	-66.7*	-4.6%[23.9 µM]	.	-27.2%
CC(C)c1ccc2occ(CC(=O)Nc3cccc(C(F)(F)F)c3)c2c1	-15.6%	-12.6	?	i	.
CCCC(C(=O)NC(C)(C)CC)N(CC1CCCO1)C(=O)CNS(=O)(=O)c1ccc(F)cc1 (centres undefined)	.	.	.	i	.
CC(=O)N1CCCC2(C1)CN(C)c1ccc(C(=O)NCC(F)(F)F)cc12 (centres undefined)	6.4%[87.6 µM]	2.6	6.4%[87.6 µM]	?	.
O=C(CSc1oc(-c2ccco2)nc1S(=O)(=O)c1ccc(Cl)cc1)c1ccc(Cl)cc1	?	-27.4*	-9.0%	?	-13.3%
c1ccc(CN2CCn3c(nnc3C3CCCNC3)C2)cc1 (centres undefined)	-27.4%	6.2	-1.1%	i	.
Cc1cc(C)c2oc(C(=O)Nc3ccc(S(=O)(=O)N4CCCCC4)cc3)cc(=O)c2c1	?	-25.7*	5.6%	i	0.8%
O=C(c1cncc(N2CCC3(CCCNC3=O)C2)n1)N1CCOCC1 (centres undefined)	10.3%	-3.8	-2.9%	?	.
N#C/C(=C/c1ccc(OCc2ccccc2Cl)cc1)c1nc2ccccc2s1	.	.	.	i	.
O=C(NCc1cccnc1)c1nc(-c2cccc(C(F)(F)F)c2)c2ccccn12	-3.6%	29.3	4.3%	?	.
COc1ccc(C(=O)Nc2ccc(-c3noc([C@@H]4CCCN4C)n3)cn2)cc1	6.5%[87.6 µM]	-14.4	-15.8%[87.6 µM]	i	.
COc1cccc(N2C(=O)NC(=NC3CCCCC3)C23CCCN(CC2CCCCC2)C3)c1 (centres undefined)	?	-25.6*	?	?	?
COc1ccc(NC(=O)CC2C(=O)N(c3ccccc3)C(=O)N2CCc2sccc2C)cc1 (centres undefined)	71.3%	-32.9*	-12.2%	i	-11.7%
O=C1c2ccccc2C(=O)c2c1ccc(O)c2O	-23.9%[25.6 µM]	-26.9*	-1.8%[23.9 µM]	.	3.66µM*
Cc1cccc(N2CCN(C(=O)NCc3noc4ccccc34)CC2)c1C	21.0%	-8.4	-0.2%	i	.
COc1ccc(NC(=O)c2[nH]nc3c2CSc2ccccc2-3)c(OC)c1	6.9%	-43.8*	7.8%	i	-5.6%
COc1ccc(-c2noc([C@@H]3Cc4nc[nH]c4CN3Cc3cccs3)n2)cc1	?	-16.0	-21.5%[87.6 µM]	?	.
Cc1cccc(-c2cnc3[nH]cc(CC(N)=O)c3c2)c1	3.3%[87.6 µM]	-32.3*	2.7%[87.6 µM]	31.6µM*	?
Cc1cccc(NC(=O)CN2C(=O)C(c3ccc(F)cc3)=NC23CCCCCC3)c1C	?	11.6	?	?	.
Cc1ccc([N+](=O)[O-])c(Oc2ncnc3c2oc2ccccc23)c1	20.1%	-29.4*	1.0%	i	2.9%
N[C@@H](Cc1cc(I)c(O)c(I)c1)C(=O)O	6.4%[25.6 µM]	-62.0*	-13.0%[23.9 µM]	.	-20.5%
O=C1NCCCCCN(C(=O)c2ccco2)[C@@H]2C[C@@H](C(=O)N3CCc4ccccc4C3)C[C@H]12	-8.3%	0.7	-10.6%	?	.
Cc1ccc(CN[C@@H]2CO[C@H](CNC(=O)C3CCCC3)[C@H]2O)cc1	5.1%[87.6 µM]	5.8	7.3%[87.6 µM]	i	.
O=C(CS)Nc1ccccc1	32.1%[25.6 µM]	-27.0*	?	.	?
COc1ccc(-c2csc(=Nc3ccccc3)n2CCO)cc1F	71.2%	-31.4*	-3.1%	?	?
